An excerpt weighted towards active compounds, which were near 12% of everything screened.
JMJD2A Tudor inh = qHTS Assay for Inhibitors of JMJD2A-Tudor Domain; Lysine-specific demethylase 4A (Homo sapiens), O75164; AlphaScreen JMJD2A-Tudor / H3K4me3 peptide binding; Potency, µM (doses to about 114 µM), inactives show at the highest dose activity change, negative = inhibition, hits mostly inhibitors; hit rate 4.4% among 390,000; AID 504339, 2011; further: on the % scale 0 is the no-effect control and ±100 the full control effect; nearly all actives have a fitted effect of over 50% in size
Sfp inh = qHTS Assay for Inhibitors of Bacillus subtilis Sfp phosphopantetheinyl transferase (PPTase). Biochemical Sfp PPTase activity, qHTS. Potency, µM, for inactives: largest response in the series, negative = inhibition, most hits filed as inhibitors. hit rate 3.5% among 310,000. AID 1490, 2009;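 further: the enzyme is Sfp with the accession as filed and its product quenches rhodamine fluorescence; 0% = enzyme reaction without inhibitor and -100% = no enzyme wells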
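Step 1, compound plus 15 nM Sfp-PPTase, 15 min, room temperature. Step 2, add rhodamine-CoA (5 uM) and BHQ-2-YbbR (12.5 uM). Step 3, read 525/598 nm fluorescence at 0 and 30 min.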
BAZ2B inh = qHTS Assay for Inhibitors of BAZ2B; Bromodomain adjacent to zinc finger domain protein 2B (Homo sapiens), Q9UIF8; AlphaScreen BAZ2B-H3K14Ac peptide displacement; Potency, µM (series often up to 114 µM), without a hit: at the top dose activity change, negative = inhibition, hits mostly inhibitors; hit rate 4.4% among 360,000; further: on the % scale 0 is the no-effect control and ±100 the full control effect; nearly all actives have a fitted effect of over 60% in size
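BAZ2B 50 nM plus b-H3(5-23)K14Ac 50 nM, PBS pH 7.4/0.01% Tween-20, 30 min RT; compound added (max 110 uM), 30 min RT; streptavidin donor/Ni-chelate acceptor beads 10 ug/mL final, 20 min dark; AlphaScreen read.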
HP1b chromo inh = HTS for Inhibitors of HP1-beta Chromodomain Interactions with Methylated Histone Tails. Chromobox protein homolog 1 (Homo sapiens), P83916. AlphaScreen HP1-beta / biotin-H3K9me3 peptide binding. Potency, µM (titrated, usually from 114 µM), for the others: at the top dose activity change, negative = inhibition, usual class: inhibitors. hit rate 0.56% among 390,000; further: nearly all actives have a fitted effect of over 70% in size
Target sequence (P83916 whole entry, looked up): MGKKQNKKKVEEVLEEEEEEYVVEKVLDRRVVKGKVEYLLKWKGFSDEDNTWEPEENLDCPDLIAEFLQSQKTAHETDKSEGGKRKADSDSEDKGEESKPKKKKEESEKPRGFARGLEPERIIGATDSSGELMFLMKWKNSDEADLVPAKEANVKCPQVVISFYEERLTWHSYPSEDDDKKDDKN
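AlphaScreen: HP1-beta (50 nM) preformed 30 min with biotin-H3(1-18)K9me3 peptide (50 nM) in PBS pH 7.4, 0.01% Tween-20. Compound added for 30 min at RT, then streptavidin donor/nickel chelate acceptor beads (10 ug/mL) for 30 min.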
G9a inh = qHTS Assay for Inhibitors of Histone Lysine Methyltransferase G9a; Histone-lysine N-methyltransferase EHMT2 (Homo sapiens), Q96KQ7; G9a H3K9 monomethylation, AlphaScreen, 2 h; Potency, µM (highest dose often 102 µM), inactives show at the top dose activity, negative = inhibition, actives largely listed as inhibitors; hit rate 8.8% among 350,000; AID 504332, 2011; further: on the % scale 0 is the no-effect control and ±100 the full control effect; nearly all actives have a fitted effect of over 75% in size
Target sequence (Q96KQ7 913-1193 limits assumed): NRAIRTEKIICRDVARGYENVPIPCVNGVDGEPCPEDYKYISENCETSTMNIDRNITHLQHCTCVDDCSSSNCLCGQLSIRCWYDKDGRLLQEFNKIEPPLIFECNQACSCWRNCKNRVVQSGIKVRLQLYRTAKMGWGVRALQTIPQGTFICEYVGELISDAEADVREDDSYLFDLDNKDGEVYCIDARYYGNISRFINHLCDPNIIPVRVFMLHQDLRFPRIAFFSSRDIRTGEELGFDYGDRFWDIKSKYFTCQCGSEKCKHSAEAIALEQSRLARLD
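Enzyme 20 nM + cpd, 15 min RT; add b-H3K9 pep 500 nM / SAM 20 uM; 2 h RT; anti-H3K9me1 Ab 0.5 ug/mL + SA donor / anti-rabbit acceptor beads 20 ug/mL each, 10 min; AlphaScreen read.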
PLK1 PBD inh = qHTS for Inhibitors of PLK1-PDB (polo-like kinase 1 - polo-box domain): Primary Screen | Plk1 PBD binding of FITC phosphopeptide, fluorescence polarization | hit rate 2.8% among 360,000 | Serine/threonine-protein kinase PLK1 (Homo sapiens), P53350 | Potency, µM, for inactives: max response, negative = inhibition, most hits filed as inhibitors; further: series mostly up to about 57 µM; on the % scale 0 is the no-effect control and ±100 the full control effect; nearly all actives have a fitted effect of over 65% in size
* hit, by the source's call; ? = inconclusive; / = no result given; [ ] = another dose, or the depositor's remark. The call rests on the fitted dose curve; in most records, active means well fitted curve in the direction sought with a large enough effect; inconclusive means small, poorly fitted or top-dose-only effect, or another doubt; inactive means no such curve, though single readings can be large; an effect the other way counts as inactive or inconclusive. Potency means the concentration at half of the fitted maximal effect.

SMILES	JMJD2A Tudor inh	Sfp inh	BAZ2B inh	HP1b chromo inh	G9a inh	PLK1 PBD inh
CCC(Sc1ccccc1)C(=O)OC1CC2CCC(C1)N2C (configuration not stated)	/	-26%	/	/	-1%[59 µM]	/
CCC1CN2CCC1CC2C(O)c1ccnc2ccccc12 (configuration not stated)	/	4%	/	/	/	/
CCCCn1c(=O)c(C(=O)Nc2ccccc2N)c(O)c2ccccc21	2%	-6%	50µM*	46%	/	-5%
CCn1c(C)c(C(=O)O)c2cc(OC)ccc21	-16%	23%	-1%	30%	-5%[12.7 µM]	-6%
CN(C(=O)CNC(=O)OCc1ccccc1)c1ccc(Br)cc1C(=O)c1ccccc1Cl	-14%	10%	-11%	20%	23%[59 µM]	0%
C[C@@H]1OC(=O)[C@H]2C[C@H]3CCCC[C@@H]3[C@@H](/C=C/[C@H]3CCC[C@H](C)N3C)[C@@H]12	/	29%	/	/	25%[59 µM]	/
CCCn1c(=O)n(C)c(=O)c2c(SCC(=O)NC34CC5CC(CC(C5)C3)C4)nc(CC(C)C)nc21	-13%	-2%	8%	1%	15%[59 µM]	30µM*
C=CCc1cc(C=C2C(=O)NC(=O)NC2=O)cc(OC)c1OCc1ccc(C(=O)O)cc1	-27%	56µM*	-7%	44%	32µM*	12µM*
O=C1NC(=O)N(c2ccc(Br)cc2)C(=O)/C1=C/c1ccsc1	-22%	32µM*	14%	27%	20µM*	4.7µM*
COc1ccc2cc1Oc1ccc(cc1)C[C@H]1c3cc(c(OC)cc3CCN1C)Oc1c(OC)c(OC)cc3c1[C@H](C2)N(C)CC3	50µM*	-1%	-32%	-22%	-37%[59 µM]	-9%
Cc1cccc(CN2CCN(c3ccc(Cl)cc3)CC2)c1	22µM*	-15%	50µM*	?	32µM*	4%
CNC(=O)CSP(=S)(OC)OC	-15%	?	/	30%	/	-27%
C[C@]12CC[C@H]3[C@@H](CCC4C[C@H](O)CC[C@@]43C)[C@@H]1CC[C@@H]2O (some centres not stated)	/	/	/	/	10%[12.7 µM]	/
COC1C(OC(=O)c2ccc(C)[nH]2)C(O)C(Oc2ccc3c(O)c(NC(=O)c4ccc(O)c(CC=C(C)C)c4)c(=O)oc3c2Cl)OC1(C)C (configuration not stated)	50µM*	9%	?	?	/	-6%
CCCCn1c(O)c(C(CC)=NCCN2CCOCC2)c(=O)[nH]c1=O	-14%	-25%	?	32%	?	-12%
CC(C)=CCCC1(C)C=Cc2c(O)c3c(c(CC=C(C)C)c2O1)OC12C(CC4CC1C(C)(C)OC2(C/C=C(/C)C(=O)O)C4O)C3=O (configuration not stated)	/	-15%	/	/	-7%[2.33 µM]	/
C=CCNc1nnc(Sc2ncccc2[N+](=O)[O-])s1	2%	-2%	?	20%	3%	-5%
OCC(CBr)(CBr)CBr	-17%	/	0%	27%	2%[0.501 µM]	-15%
CC(C)(C)C(=O)OC[N+](C)(C)CCOC(=O)C(O)(c1ccccc1)C1CCCC1 (configuration not stated)	-5%	9%	4%	-2%	7%	-14%
CCOC(=O)[C@]12Cc3cc(C)ccc3[C@H]1N(C)C(=O)c1ccccc12	/	/	/	/	/	-17%
Cc1ccccc1N1C(=O)NC(=O)/C(=C/c2ccc(N3CCOCC3)o2)C1=O	1%	8%	-19%	28%	?	90%
CCOC(=O)[C@]12Cc3cc(Cl)ccc3[C@H]1N(C)C(=O)c1ccccc12	/	/	/	/	/	-28%
CCN1C(=O)C(=Cc2ccc(C)s2)C(=O)N(CC)C1=S	25µM*	?	45µM*	40µM*	35µM*	0.53µM*

Compound activity as filed in PubChem.
